PBM binding z-score data for seven sequences are collected here from the supplement of paper PMC6555819.

Holding throughout (assay): PBM binding z-score (relative to random genomic background probes); higher = stronger binding; sequences stand for … in GC…GCGATTGACAGCGTAGAATGAAGG
Experiment [1] has as its system FXR:RXRa (NR concentration 270 nM, RXRa partner concentration 90 nM). The procedure, abridged: (§1)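 The probes on custom Agilent 4×180K protein-binding microarrays were double-stranded, with 34-nt variable regions bearing direct-repeat seeds, single-nucleotide variants, half-site ablations and random human genomic background sequences. Incubation lasted 1 h with ligand-free nuclear receptor dimers in PBS pH 7.4, 2% milk, 0.02% Triton X-100, 1 mM DTT, 0.2 mg/mL BSA and 0.4 mg/ml salmon testes DNA. Antibodies against each partner (one per run) detected bound dimers, and fluorescence scans were regression-normalized. Binding z-scores take the random background probes as reference.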

The subject of experiment [2] is LXRa:RXRa (NR concentration 270 nM, RXRa partner concentration 90 nM). Summed up:
as §1

Experiment [3] relates to LXRa homodimer (NR concentration 270 nM). Summed up:
as §1

Experiment [4] concerns LXRb:RXRa (NR concentration 270 nM, RXRa partner concentration 90 nM). The procedure, abridged: as §1
Experiment [5] concerns LXRb homodimer (NR concentration 270 nM). The procedure, abridged: as §1
For experiment [6], the system named is PPARa:RXRa (NR concentration 270 nM, RXRa partner concentration 90 nM). The procedure, abridged: as §1
Experiment [7] deals with PPARg:RXRa (NR concentration 180 nM, RXRa partner concentration 90 nM). Summed up:
as §1

Experiment [8] concerns PPARg:RXRa 270nM:90nM, anti-RXR (NR concentration 270 nM, RXRa partner concentration 90 nM). The procedure, abridged:
as §1

In experiment [9] the test system is PPARg:RXRa 30nM:10nM, anti-RXR (NR concentration 30 nM, RXRa partner concentration 10 nM). Summed up: as §1
For experiment [10], the system named is PPARg:RXRa 90nM:30nM, anti-RXR (NR concentration 90 nM, RXRa partner concentration 30 nM). Summed up:
as §1

The subject of experiment [11] is PPARg:RXRa DBDmut IVT, anti-RXR (DBD mutation: RXRa K156A/R161A, NR concentration 270 nM, RXRa partner concentration 90 nM). The procedure, abridged: as §1
For experiment [12], the system named is PPARg:RXRa IVT, anti-PPARg (NR concentration 270 nM, RXRa partner concentration 90 nM). Summed up: as §1
Experiment [13] concerns PPARg DBDmut:RXRa IVT, anti-PPARg (DBD mutation: PPARg1 K132A/R137A, NR concentration 270 nM, RXRa partner concentration 90 nM). The procedure, abridged:
as §1

The subject of experiment [14] is PPARg DBDmut IVT, anti-PPARg (DBD mutation: PPARg1 K132A/R137A, NR concentration 270 nM). Summed up:
as §1

Experiment [15] has as its system PPARg homodimer (NR concentration 180 nM). Summed up: as §1
For experiment [16], the system named is PXR:RXRa (NR concentration 270 nM, RXRa partner concentration 90 nM). The procedure, abridged: as §1
The test system of experiment [17] is PXR homodimer (NR concentration 270 nM). The procedure, abridged:
as §1

Experiment [18] relates to RARa:RXR (NR concentration 270 nM, RXRa partner concentration 90 nM). Summed up:
as §1

Experiment [19] deals with RARa homodimer (NR concentration 270 nM). Summed up:
as §1

The subject of experiment [20] is RARb:RXRa (NR concentration 270 nM, RXRa partner concentration 90 nM). Summed up: as §1

Take GCTGCTAGGTCAACTGATGGACAGCTAAAGCTCG: the PBM binding z-score in experiment [1] is 3.98; in experiment [2] it was 2.38; in [3], -0.308; in experiment [4] it was 1.66; in [5], 0.0379; in [6], 3.46. The PBM binding z-score in experiment [7] came to 2.8; in [8], 2.99; in experiment [9], 0.269; in experiment [10], 1.92; in [11] it was 4.96; in experiment [12], 4.05. For the same sequence, the PBM binding z-score in experiment [13] is -0.737; in [14] it was -0.4; in [15] it was 0.547; in [16], 1.05; in experiment [17], -0.677; in experiment [18], 1.9. Besides, the results for the PBM binding z-score in experiment [19] and in experiment [20] were -0.785 and 4.12, respectively.

For the sequence CCTATTAGTTGACCATAAGGGCAACCAAAGCTCG, the PBM binding z-score in experiment [1] is 1.06; in experiment [2] it was 0.507; in experiment [3], 0.675; in experiment [4] it was 0.965; in experiment [5], 0.552; in experiment [6] it was 0.948. Also, the PBM binding z-score in experiment [7] stood at 0.604; in experiment [8], 0.461; in [9], 0.262; in [10], 0.51; in experiment [11], 0.357; in experiment [12], 0.63. Moreover, the PBM binding z-score in [13] was 0.3; in [14], 0.552; in experiment [15], 1.72; in experiment [16], 1.18; in experiment [17], 1; in [18], 1.47. For the same sequence, the PBM binding z-score turned out to be 2.44 in [19] and 1.62 in experiment [20].

For the sequence CCTAGTTGGACAAGGTCACACACGCTATAGGTAC, the PBM binding z-score in [1] came to 3.57; in [2], 3.53; in experiment [3], 1.48; in experiment [4] it was 3.58; in experiment [5] it was 0.67; in [6], 4.1. In addition, the PBM binding z-score in [7] stood at 2.58; in [8], 2.92; in experiment [9], 0.968; in experiment [10], 2.08; in [11] it was 0.793; in experiment [12] it was 2.52. Moreover, the PBM binding z-score was found to be 0.526 in [13]; 0.701 in experiment [14]; 3.15 in [15]; 3.9 in [16]; 1.97 in experiment [17]; 4.4 in [18]. The values for the PBM binding z-score in experiment [19] and in experiment [20] were 2.1 and 3.85, respectively.

With GCATGTAGATCAAGGTTAAGAAAGACTAAGCTAA, the PBM binding z-score in experiment [1] was 0.0428; in experiment [2], 0.684; in [3] it was -0.386; in experiment [4] it was 0.504; in [5], -0.805; in [6] it was 1.47. Also, the PBM binding z-score in experiment [7] stood at 1.33; in experiment [8] it was 2; in experiment [9] it was 0.418; in experiment [10], 1.55; in experiment [11] it was 1.08; in experiment [12] it was 0.797. Also, the PBM binding z-score in experiment [13] is -0.718; in experiment [14] it was -0.329; in experiment [15], -0.173; in experiment [16], 0.293; in experiment [17], -0.179; in [18] it was 0.536. Further, the PBM binding z-score in [19] was -0.356; in experiment [20], 0.552.

For TCTTGTAGATCATAGGTTAAGAAAGCCGAAGCCT, the PBM binding z-score was 1.15 in experiment [1]; 0.999 in experiment [2]; -0.0576 in [3]; 0.991 in [4]; 0.0364 in experiment [5]; 2.8 in [6]. Further, the PBM binding z-score in experiment [7] worked out at 4.38; in experiment [8] it was 5.93; in experiment [9], 4.93; in experiment [10] it was 6.23; in experiment [11] it was 1.8; in experiment [12], 1.96. Moreover, the PBM binding z-score in [13] was 0.499; in [14], 1.11; in [15], 0.856; in [16], 0.84; in experiment [17], -0.184; in experiment [18], 1.37. In addition, the results for the PBM binding z-score in experiment [19] and in [20] were 0.366 and 0.882, respectively.

For AGAATGAGGGTACCAAAGATCAGGGAAACGCTTG, the PBM binding z-score in experiment [1] is -0.148; in experiment [2], 2.43; in [3] it was -0.475; in experiment [4], 0.326; in experiment [5] it was -0.167; in [6], 1.18. Further, the PBM binding z-score came out at 1.28 in [7]; 1.52 in [8]; 0.506 in experiment [9]; 1.19 in experiment [10]; 1.95 in experiment [11]; 1.35 in [12]. The PBM binding z-score in [13] was 0.283; in experiment [14] it was 0.511; in [15] it was -0.237; in experiment [16] it was -0.107; in [17] it was 0.0728; in experiment [18] it was 0.253. In addition, the PBM binding z-score in [19] came out at 0.0319; in experiment [20] it was 0.552.

In the case of ACAGACAGGTGATGAGGGTAACTCAGGCTATCAT, the PBM binding z-score is 0.367 in experiment [1]; -0.0236 in experiment [2]; 0.0191 in experiment [3]; 0.0104 in experiment [4]; -0.517 in [5]; 0.465 in [6]. Also, the PBM binding z-score in [7] is 0.8; in experiment [8] it was -0.0214; in [9] it was 0.142; in experiment [10], -0.218; in experiment [11], -0.0163; in experiment [12], 0.685. In addition, the PBM binding z-score was -0.934 in experiment [13]; 0.0306 in experiment [14]; 0.543 in experiment [15]; 0.296 in [16]; -0.131 in [17]; 0.591 in [18]. The PBM binding z-score in [19] is -0.698; in experiment [20], 0.496.
